The record followed here is PubChem BioAssay (EPA / NIEHS).

Common to all, as to conditions: mRNA level, 48 h; actives raise or lower the signal
Read-out in assay [1]: Tumor necrosis factor receptor superfamily member 6 (Homo sapiens) (UniProt P25445)
As to the kind of experiment: LTEA_HepaRG_FAS: Life Technologies and Expression Analysis (LTEA) Assay for Fas cell surface death receptor (FAS) using HepaRG (AID 2283447). An outline of the steps:
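FAS transcript level was measured by TaqMan qRT-PCR against three housekeeping genes after 48 h chemical exposure. Cells were HepaRG, 0.5% DMSO vehicle, with a top concentration of 100 uM and half-log dilutions over eight points, in duplicate.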

Read-out in assay [2]: Fatty acid synthase (Homo sapiens) (UniProt P49327)
As to the kind of experiment: LTEA_HepaRG_FASN: Life Technologies and Expression Analysis (LTEA) Assay for Fatty Acid Synthase (FASN) using HepaRG (AID 2283448). Put shortly: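 Cells were plated, cultured 48 h, switched to serum-free induction medium, then dosed in duplicate (max 100 uM, half-log dilutions, 0.5% DMSO) for 48 h. RNA was then isolated and FASN quantified by qRT-PCR.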

Read-out in assay [3]: Cyclin D2 (CCND2), CCND2 (gene 894)
In words: LTEA_HepaRG_CCND2: Life Technologies and Expression Analysis (LTEA) Assay for Cyclin D2 (CCND2) using HepaRG (AID 2283449). An outline of the steps: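 CCND2 transcript levels, quantified by qRT-PCR and normalised to three housekeeping genes, were fitted bidirectionally against 0.5% DMSO. HepaRG cultures were dosed 48 h in duplicate with an 8-point half-log series up to 100 uM.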

Read-out in assay [4]: Cyclin Dependent Kinase Inhibitor 1A (CDKN1A), CDKN1A (gene 1026)
As to the kind of experiment: LTEA_HepaRG_CDKN1A: Life Technologies and Expression Analysis (LTEA) Assay for Cyclin Dependent Kinase Inhibitor 1A (CDKN1A) using HepaRG (AID 2283450). An outline of the steps:
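Read-out is CDKN1A mRNA by TaqMan qRT-PCR, normalized to three housekeeping genes and fitted in both directions against the DMSO baseline. Human HepaRG cells were treated 48 h with test chemicals up to 100 uM in half-log steps, 0.5% DMSO.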

Read-out in assay [5]: Cyclin D1 (CCND1), CCND1 (gene 595)
In words: LTEA_HepaRG_CCND1: Life Technologies and Expression Analysis (LTEA) Assay for Cyclin D1 (CCND1) using HepaRG (AID 2283451).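 As to AC50: differentiated human HepaRG liver cells in serum-free induction medium; TaqMan qRT-PCR transcript level normalised to ACTB GAPDH and POLR2A housekeeping genes.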 Put shortly:
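HepaRG plated 48 h, medium switched to serum-free induction medium, chemicals added in duplicate (top 100 uM, half-log steps, 0.5% DMSO) for 48 h, cells lysed, RNA measured by TaqMan qRT-PCR.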

Read-out in assay [6]: catalase (CAT), CAT (gene 847)
In words: LTEA_HepaRG_CAT: Life Technologies and Expression Analysis (LTEA) Assay for catalase (CAT) using HepaRG (AID 2283452).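 As to AC50: TaqMan qRT-PCR signal normalized to ACTB GAPDH and POLR2A housekeeping genes.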 An outline of the steps: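 Expression of CAT was quantified by TaqMan qRT-PCR with ACTB/GAPDH/POLR2A normalization after 48 h chemical exposure of HepaRG. Eight-point half-log series, top 100 uM, in 0.5% DMSO; gain or loss fitted against vehicle.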

Read-out in assay [7]: flavin-containing dimethylaniline monooxygenases 3 (FMO3), FMO3 (gene 2328)
As to the kind of experiment: LTEA_HepaRG_FMO3: Life Technologies and Expression Analysis (LTEA) Assay for flavin-containing dimethylaniline monooxygenases 3 (FMO3) using HepaRG (AID 2283453).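 As to AC50: differentiated human HepaRG liver cells in serum-free induction medium.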 An outline of the steps:
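FMO3 transcript quantified by TaqMan qRT-PCR against three housekeeping genes after 48 h chemical exposure of HepaRG cells. Eight-point half-log series, top 100 uM, 0.5% DMSO vehicle; phenobarbital 1mM induction control; up- or down-regulation fitted.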

Read-out in assay [8]: Cytochrome P450 (CYP1A1), CYP1A1 (gene 1543)
In words: LTEA_HepaRG_CYP1A1: Life Technologies and Expression Analysis (LTEA) Assay for Cytochrome P450 (CYP1A1) using HepaRG (AID 2283454). An outline of the steps:
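HepaRG, 48 h post-plating switched to serum-free induction medium; 8-pt conc-response (top 100 uM, half-log, 0.5% DMSO), duplicates, 48 h. Lysis in RLT, TaqMan qRT-PCR for CYP1A1; gain or loss vs DMSO.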

Read-out in assay [9]: CFLAR gene, CFLAR (gene 8837)
In words: LTEA_HepaRG_CFLAR: Life Technologies and Expression Analysis (LTEA) Assay for CFLAR gene using HepaRG (AID 2283455). Put shortly: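 Transcript level by qRT-PCR (normalized to ACTB, GAPDH and POLR2A) after 48 h chemical exposure of HepaRG cells, top concentration 100 uM with half-log steps, 0.5% DMSO vehicle, duplicates; fitted bidirectionally against DMSO baseline.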

Read-out in assay [10]: Forkhead box O1 (FOXO1), FOXO1 (gene 2308)
In words: LTEA_HepaRG_FOXO1: Life Technologies and Expression Analysis (LTEA) Assay for Forkhead box O1 (FOXO1) using HepaRG (AID 2283456). An outline of the steps:
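FOXO1 transcript quantified by qRT-PCR after 48 h chemical exposure (top 100 uM, half-log steps, 0.5% DMSO) of HepaRG cells, housekeeping-normalized (ACTB/GAPDH/POLR2A). Changes fitted in both directions relative to vehicle.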

Read-out in assay [11]: growth arrest and DNA damage 45 (GADD45A), GADD45A (gene 1647)
As to the kind of experiment: LTEA_HepaRG_GADD45A: Life Technologies and Expression Analysis (LTEA) Assay for growth arrest and DNA damage 45 (GADD45A) using HepaRG (AID 2283458). Put shortly: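 Transcript induction or loss, quantified by TaqMan qRT-PCR against three housekeeping genes, is the read-out. HepaRG cells received chemicals for 48 h across eight half-log concentrations from 100 uM in 0.5% DMSO; gain and loss fitted relative to DMSO.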

Read-out in assay [12]: ABC Transporter (ABCB1), ABCB1 (gene 5243)
As to the kind of experiment: LTEA_HepaRG_ABCB1: Life Technologies and Expression Analysis (LTEA) Assay for ABC Transporter (ABCB1) using HepaRG (AID 2283460). Put shortly:
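ABCB1 transcript level measured by TaqMan qRT-PCR against three housekeeping genes after 48 h chemical exposure of differentiated HepaRG cells. Top concentration 100 uM, half-log steps, eight points, 0.5% DMSO vehicle; bidirectional fit relative to DMSO.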

Read-out in assay [13]: growth arrest and DNA damage 45 (GADD45B), GADD45B (gene 4616)
As to the kind of experiment: LTEA_HepaRG_GADD45B: Life Technologies and Expression Analysis (LTEA) Assay for growth arrest and DNA damage 45 (GADD45B) using HepaRG (AID 2283461). Put shortly:
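HepaRG, ~100,000 cells/well, 48 h plating; serum-free induction medium; cpd 100 uM top, half-log x8, 0.5% DMSO, duplicate, 48 h; lysis in RLT, RNA isolation, qRT-PCR; norm ACTB/GAPDH/POLR2A; bidirectional fit vs DMSO.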

Read-out in assay [14]: ABC Transporter (ABCC3), ABCC3 (gene 8714)
In words: LTEA_HepaRG_ABCC3: Life Technologies and Expression Analysis (LTEA) Assay for ABC Transporter (ABCC3) using HepaRG (AID 2283462). An outline of the steps:
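Human HepaRG, 48 h dosing, 8-pt half-log series from 100 uM, 0.5% DMSO vehicle, duplicates. ABCC3 mRNA by TaqMan qRT-PCR, housekeeping-normalized; bidirectional curve fit vs DMSO.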

Read-out in assay [15]: Broad substrate specificity ATP-binding cassette transporter ABCG2 (Homo sapiens) (UniProt Q9UNQ0)
As to the kind of experiment: LTEA_HepaRG_ABCG2: Life Technologies and Expression Analysis (LTEA) Assay for ABC Transporter (ABCG2) using HepaRG (AID 2283465). Put shortly:
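ABCG2 transcript was quantified by TaqMan qRT-PCR against three housekeeping genes in HepaRG cells. Cells were treated in duplicate for 48 h across an 8-point half-log series up to 100 uM, with 0.5% DMSO vehicle. Gain or loss versus DMSO was fit.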

Read-out in assay [16]: Forkhead box O3 (FOXO3), FOXO3 (gene 2309)
In words: LTEA_HepaRG_FOXO3: Life Technologies and Expression Analysis (LTEA) Assay for Forkhead box O3 (FOXO3) using HepaRG (AID 2283459). Put shortly: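 FOXO3 transcript measured by qRT-PCR (normalized to ACTB, GAPDH, POLR2A) after 48 h exposure of HepaRG cells in serum-free induction medium. Duplicates, eight half-log concentrations up to 100 uM, 0.5% DMSO; gain or loss fitted against DMSO.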

Read-out in assay [17]: ABC Transporter (ABCB11), ABCB11 (gene 8647)
In words: LTEA_HepaRG_ABCB11: Life Technologies and Expression Analysis (LTEA) Assay for ABC Transporter (ABCB11) using HepaRG (AID 2283463). An outline of the steps:
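ABCB11 transcript levels quantified by TaqMan qRT-PCR against three housekeeping genes after 48 h chemical exposure of HepaRG cultures. Concentrations up to 100 uM in half-log steps, 0.5% DMSO vehicle; both induction and suppression scored.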

Read-out in assay [18]: ABC Transporter (ABCC2), ABCC2 (gene 1244)
In words: LTEA_HepaRG_ABCC2: Life Technologies and Expression Analysis (LTEA) Assay for ABC Transporter (ABCC2) using HepaRG (AID 2283464). Put shortly:
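HepaRG, 48 h post-plating; serum-free induction medium; cpd 8-pt, 100 uM top, half-log, 0.5% DMSO, duplicate, 48 h. Readout: ABCC2 mRNA by qRT-PCR, norm. ACTB/GAPDH/POLR2A. Bidirectional fit vs DMSO baseline.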

Calls of active or inactive are those of the source. The calls were made as follows: active = hit-call score of the fitted dose curve at least 0.9, where 1 is the maximum; inactive = score below 0.9.

Sequence of Fatty acid synthase (Homo sapiens) (P49327 whole entry, looked up): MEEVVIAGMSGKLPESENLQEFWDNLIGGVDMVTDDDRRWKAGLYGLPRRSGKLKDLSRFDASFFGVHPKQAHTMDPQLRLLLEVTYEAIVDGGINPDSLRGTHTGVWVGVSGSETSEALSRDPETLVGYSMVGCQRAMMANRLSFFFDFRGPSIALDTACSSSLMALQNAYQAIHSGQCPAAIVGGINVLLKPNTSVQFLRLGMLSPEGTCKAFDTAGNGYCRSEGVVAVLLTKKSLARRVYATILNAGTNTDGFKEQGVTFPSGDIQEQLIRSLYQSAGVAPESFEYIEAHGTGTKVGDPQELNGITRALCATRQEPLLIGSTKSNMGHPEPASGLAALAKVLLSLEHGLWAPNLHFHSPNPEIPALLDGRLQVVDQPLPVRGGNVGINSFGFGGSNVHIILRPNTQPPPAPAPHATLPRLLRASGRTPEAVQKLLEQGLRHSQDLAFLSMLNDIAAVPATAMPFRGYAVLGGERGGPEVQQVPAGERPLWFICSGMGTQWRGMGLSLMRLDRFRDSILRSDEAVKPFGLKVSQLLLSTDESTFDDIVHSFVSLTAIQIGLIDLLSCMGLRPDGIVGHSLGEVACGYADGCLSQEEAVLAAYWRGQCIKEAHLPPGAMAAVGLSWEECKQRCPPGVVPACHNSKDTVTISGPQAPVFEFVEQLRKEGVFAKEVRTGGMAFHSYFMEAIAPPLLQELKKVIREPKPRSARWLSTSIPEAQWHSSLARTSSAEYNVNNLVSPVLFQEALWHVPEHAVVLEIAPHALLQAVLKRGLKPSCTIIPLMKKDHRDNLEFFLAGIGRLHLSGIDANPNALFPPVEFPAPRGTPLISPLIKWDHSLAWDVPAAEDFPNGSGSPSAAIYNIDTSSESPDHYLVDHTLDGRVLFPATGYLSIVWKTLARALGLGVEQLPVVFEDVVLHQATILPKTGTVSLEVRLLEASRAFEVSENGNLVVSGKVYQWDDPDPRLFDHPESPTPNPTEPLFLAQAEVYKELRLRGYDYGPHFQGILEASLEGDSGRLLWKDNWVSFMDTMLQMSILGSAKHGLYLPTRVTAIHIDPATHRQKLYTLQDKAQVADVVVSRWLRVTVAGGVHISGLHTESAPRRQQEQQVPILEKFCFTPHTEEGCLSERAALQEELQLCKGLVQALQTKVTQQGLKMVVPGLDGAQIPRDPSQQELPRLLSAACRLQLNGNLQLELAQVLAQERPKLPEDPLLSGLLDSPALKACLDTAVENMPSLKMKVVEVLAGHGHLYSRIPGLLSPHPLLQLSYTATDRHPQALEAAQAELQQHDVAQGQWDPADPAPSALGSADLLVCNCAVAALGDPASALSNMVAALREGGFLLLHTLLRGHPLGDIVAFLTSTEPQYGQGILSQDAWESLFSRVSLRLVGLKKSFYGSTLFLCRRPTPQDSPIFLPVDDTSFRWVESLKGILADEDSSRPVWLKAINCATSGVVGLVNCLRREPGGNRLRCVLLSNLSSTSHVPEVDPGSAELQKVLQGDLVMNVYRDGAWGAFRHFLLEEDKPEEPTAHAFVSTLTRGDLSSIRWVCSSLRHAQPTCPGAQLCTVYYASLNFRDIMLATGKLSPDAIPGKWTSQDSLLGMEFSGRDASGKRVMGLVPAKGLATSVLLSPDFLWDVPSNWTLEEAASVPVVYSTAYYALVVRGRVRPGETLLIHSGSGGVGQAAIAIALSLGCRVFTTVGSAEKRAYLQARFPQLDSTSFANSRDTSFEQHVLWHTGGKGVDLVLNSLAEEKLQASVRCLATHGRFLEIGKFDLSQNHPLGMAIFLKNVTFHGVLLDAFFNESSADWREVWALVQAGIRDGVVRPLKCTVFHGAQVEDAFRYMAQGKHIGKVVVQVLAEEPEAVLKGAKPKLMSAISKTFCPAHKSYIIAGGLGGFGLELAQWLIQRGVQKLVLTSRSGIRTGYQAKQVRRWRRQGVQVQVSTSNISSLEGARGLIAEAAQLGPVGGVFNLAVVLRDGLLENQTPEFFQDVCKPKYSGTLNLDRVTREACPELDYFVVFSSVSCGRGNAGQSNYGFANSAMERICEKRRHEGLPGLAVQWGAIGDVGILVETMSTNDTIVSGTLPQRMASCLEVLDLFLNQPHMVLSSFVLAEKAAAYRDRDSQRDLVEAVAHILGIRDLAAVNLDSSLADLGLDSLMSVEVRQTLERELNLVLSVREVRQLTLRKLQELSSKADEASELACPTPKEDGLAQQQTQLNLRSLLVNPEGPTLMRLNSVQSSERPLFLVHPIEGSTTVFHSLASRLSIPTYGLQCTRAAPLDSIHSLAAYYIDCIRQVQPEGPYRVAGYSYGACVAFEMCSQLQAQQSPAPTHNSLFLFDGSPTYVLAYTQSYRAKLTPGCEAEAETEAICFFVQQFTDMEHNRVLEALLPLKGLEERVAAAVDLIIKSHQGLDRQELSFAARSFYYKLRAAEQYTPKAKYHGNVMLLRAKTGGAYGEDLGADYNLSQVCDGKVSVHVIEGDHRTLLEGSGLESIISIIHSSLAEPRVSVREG
Sequence of Broad substrate specificity ATP-binding cassette transporter ABCG2 (Homo sapiens) (Q9UNQ0 whole entry, looked up): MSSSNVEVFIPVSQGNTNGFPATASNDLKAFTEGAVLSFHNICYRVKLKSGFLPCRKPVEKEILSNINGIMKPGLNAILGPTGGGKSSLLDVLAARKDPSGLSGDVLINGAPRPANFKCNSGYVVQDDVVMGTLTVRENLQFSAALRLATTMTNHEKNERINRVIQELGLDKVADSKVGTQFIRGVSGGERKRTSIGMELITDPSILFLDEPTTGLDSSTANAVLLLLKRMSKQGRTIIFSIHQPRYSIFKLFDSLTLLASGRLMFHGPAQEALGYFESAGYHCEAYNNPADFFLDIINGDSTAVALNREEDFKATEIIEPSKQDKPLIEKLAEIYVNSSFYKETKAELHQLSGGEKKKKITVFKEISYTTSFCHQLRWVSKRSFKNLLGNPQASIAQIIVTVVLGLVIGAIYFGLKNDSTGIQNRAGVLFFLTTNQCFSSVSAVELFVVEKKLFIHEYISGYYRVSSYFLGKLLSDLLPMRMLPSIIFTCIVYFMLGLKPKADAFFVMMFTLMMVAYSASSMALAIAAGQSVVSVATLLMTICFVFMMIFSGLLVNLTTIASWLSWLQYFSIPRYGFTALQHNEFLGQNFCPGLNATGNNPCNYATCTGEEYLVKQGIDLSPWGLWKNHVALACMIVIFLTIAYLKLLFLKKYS

On to `CNC(=O)[C@H]1O[C@@H](n2cnc3c(NCc4cc(Cl)ccc4OCc4cc(C)no4)ncnc32)[C@H](O)[C@@H]1N`, for which the molecule was classed as inactive in assay [1], in assay [2], in [3], in assay [4], in assay [5] and in [6]. For the same molecule, the call in assay [7], in assay [8], in assay [9], in assay [10], in assay [11] and in assay [12] was inactive. For the same molecule, the call in assay [13], in assay [14] and in assay [15] was inactive.

For `COc1cc(-c2nc(NC(=O)c3cc4cc(C)cc(C)c4n3CC(=O)O)sc2CCC2CCCCC2)c(OC)cc1Cl`, the AC50 – broadly, the concentration giving half of the maximal activity seen – is 20.8 µM (active) in assay [1]; 7.6 µM (active) in [6]; 8.16 µM (active) in assay [7]; 19.8 µM (active) in assay [9]; 42.2 µM (active) in [10]; 15.2 µM (active) in assay [11]. Also, the AC50 in [16] is 20.6 µM (active); in assay [12], 11.4 µM (active); in assay [13], 2.18 µM (active); in [17], 7.37 µM (active); in assay [18], 7.35 µM (active); in [15] it was 24.5 µM (active). In addition, the call in assay [2], in assay [3], in assay [4], in [8] and in [14] was inactive.

For `COCCOC[C@H](CC1(C(=O)NC2CCC(C(=O)O)CC2)CCCC1)C(=O)Oc1ccc2c(c1)CCC2` (some centres undefined), the outcome in assay [1], in assay [2], in [3], in assay [4], in assay [6] and in [7] was inactive. Also, the outcome in assay [8], in assay [10], in assay [11], in [16], in [12] and in assay [13] was inactive. In addition, the result in [14] and in [15] was inactive. In addition, in assay [5], the AC50 is 0.204 µM (active).

As to `CCCCCCOCCO`, the call in assay [1], in [2], in assay [3], in assay [4], in assay [5] and in assay [6] was inactive. Moreover, the call in assay [7], in [10], in [11], in [16], in assay [12] and in assay [13] was inactive. Further, the call in [14], in assay [17], in assay [18] and in assay [15] was inactive. In addition, the AC50 in [8] was 50 µM (active).
